Only some compounds are listed: those with a hit (about 9.4% of all), similar ones and a draw of the others.
SMN2 splice enh – SMN2 splice variant enhancement; HEK293 SMN2-luciferase splicing reporter, luminescence, 30-36 h; Potency, µM (doses to about 46.1 µM), inactives show at the top dose activity change, positive = activation, hits mostly activators; actives 2.8% (n = 210,000); AID 1458; also: % of control where 0% means no effect; nearly all actives have a fitted effect of over 55% in size
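HEK293 cells carry an SMN2 […]–luciferase reporter in which exon 7 inclusion puts luciferase in frame. Cells were plated 10-12 h before compound addition, then incubated 30-36 h at 37C. ONE-Glo luminescence was read; sodium butyrate at 4.5 mM final served as control.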
ELG1 genotoxic – inducers of genotoxicity in HEK293T ELG1-luciferase cells; Potency, µM (highest dose often 46 µM), inactives show at the top dose activity change, positive = activation, hits mostly activators; actives 1.3% (n = 330,000); HEK293T ELG1-luciferase reporter, luminescence, 16 h; also: % of control where 0% means no effect; nearly all actives have a fitted effect of over 60% in size
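DMSO vehicle served as control against compound-treated ELG1-luciferase HEK293T cells; exposure lasted 16 hr at 37 °C and 5% CO2, followed by ONE-Glo luminescence detection after 30 min.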
NPC1 prom act – activators of NPC1 promoter. Huh7 NPC1 promoter luciferase reporter, 24 h. Potency, µM (highest dose often 9.22 µM), inactives show at the top dose activation, hits mostly activators. actives 2.4% (n = 320,000). AID 485313; also: % of control where 0% means no effect; nearly all actives have a fitted effect of over 60% in size
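Luciferase expression driven by the NPC1 promoter was measured in stably transfected Huh7 cells after a 24 h compound incubation, using a luciferase reagent and a luminescence read.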
FLuc counter – inhibits or activates purified firefly luciferase, miR-21 counter-screen | Potency, µM (top dose mostly 57.5 µM), inactives show top-dose activity change, negative = inhibition, actives largely listed as inhibitors | actives 6.9% (n = 360,000) | purified FLuc, Km substrates, luminescence inhibition | AID 588342;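 also: plate controls were vehicle for no effect and reference inhibitor for full effect; nearly all actives have a fitted effect of over 55% in size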
Target sequence (P08659 whole entry, looked up): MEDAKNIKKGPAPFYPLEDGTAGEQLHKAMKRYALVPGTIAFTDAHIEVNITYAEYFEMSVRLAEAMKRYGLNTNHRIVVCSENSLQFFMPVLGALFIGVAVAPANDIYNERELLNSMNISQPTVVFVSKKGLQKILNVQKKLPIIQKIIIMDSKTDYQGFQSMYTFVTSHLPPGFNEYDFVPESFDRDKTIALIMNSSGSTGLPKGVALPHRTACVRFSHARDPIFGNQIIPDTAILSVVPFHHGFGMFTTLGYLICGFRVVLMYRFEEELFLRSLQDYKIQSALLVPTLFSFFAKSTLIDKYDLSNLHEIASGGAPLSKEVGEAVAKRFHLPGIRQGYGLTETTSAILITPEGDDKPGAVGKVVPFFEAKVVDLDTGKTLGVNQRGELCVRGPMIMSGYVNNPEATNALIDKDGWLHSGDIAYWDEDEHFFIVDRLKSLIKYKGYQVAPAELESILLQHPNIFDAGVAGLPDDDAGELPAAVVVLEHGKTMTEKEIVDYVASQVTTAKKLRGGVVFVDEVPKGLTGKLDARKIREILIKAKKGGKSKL
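Biochemical qHTS of compounds, final roughly 60 µM downward over six points, against 10 nM purified firefly luciferase using Km concentrations of substrates (10 uM D-luciferin, 10 uM ATP) in Tris acetate pH 7.5 buffer; luminescence output.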
ELG1 repair inh – ELG1-dependent DNA repair inhibition. Potency, µM (doses to about 46.1 µM), for the others: top-dose activity change, negative = inhibition, usual class: inhibitors. HEK293T ELG1-luciferase reporter, luminescence, 16 h; DNA damage induced by 5-fluorouridine. actives 2.3% (n = 330,000). AID 504467; also: % is scaled to controls: 0 for no effect and ±100 for the full control effect; nearly all actives have a fitted effect of over 55% in size
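HEK293T cells expressing luciferase-tagged ELG1 (2,000/well) received 5-Fluorouridine plus compound or DMSO for 16 hr at 37 °C. Luciferase was read by ONE-Glo luminescence after 30 min at room temperature.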
Rab9 prom act – activates the Rab9 promoter | Huh7 Rab9 promoter-luciferase reporter, luminescence, 24 h | Potency, µM (doses to about 9.22 µM), inactives show at the highest dose activation, negative = inhibition, most hits filed as activators | actives 2.8% (n = 320,000) | AID 485297; also: % of control where 0% means no effect; nearly all actives have a fitted effect of over 60% in size
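Luciferase signal after 10 min detection reagent at ambient indicates Rab9 promoter upregulation; stably transfected Huh7 cells were treated 24 h with compound in DMSO at 37 °C, 5% CO2.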
The depositor's hits bear a star; ? = inconclusive; . = no result shown; [ ] = dose if it differs, or a comment. Calls follow the shape of the dose curve; as a rule, active = well fitted curve in the direction sought with a large enough effect; inconclusive = small, poorly fitted or top-dose-only effect, or another doubt; inactive = no such curve, though single readings can be large; an effect the other way counts as inactive or inconclusive. Potency is read from the fitted curve at half-maximal effect.

SMILES | SMN2 splice enh | ELG1 genotoxic | NPC1 prom act | FLuc counter | ELG1 repair inh | Rab9 prom act
Cc1ccn2cc(-c3ccc(NC(=O)c4ccco4)cc3)nc2c1 | 4.5µM* | ? | 3.2µM* | 3.4µM* | ? | 1.4µM*
O=S(=O)(NCC(c1cccs1)S(=O)(=O)c1ccccc1)c1ccccc1 (stereo not drawn) | . | . | . | -8% | . | .
CCSc1nnc(NC(=O)/C=C/c2ccc3c(c2)OCO3)s1 | -42% | 7% | 0% | ? | 10% | 1%
CCOc1ccc(-c2cc(C(=O)NCc3ccc(OCC)c(OC)c3)[nH]n2)cc1 | . | . | . | -11% | . | .
O=C(N/N=C/c1cc(Br)ccc1O)c1cccc(N2CCCC2=O)c1 | -90% | ? | -24% | 17µM* | ? | -30%
COc1ccc(Cl)cc1NC(=O)C1CCN(S(=O)(=O)c2ccc3c(c2)CCCN3C(=O)C2CCC2)CC1 | . | . | . | 2% | . | .
COc1cccc(NC(=O)c2cc(C(=O)Nc3cccc(OC)c3)n(C)n2)c1 | -24% | -28% | -1% | -1% | 13µM* | -3%
CSc1ccccc1-c1nc(-c2ccncc2)no1 | . | ? | 3.5µM* | ? | ? | ?
COc1ccc(-c2[nH]ncc2/C=N\NC(=O)c2ccc(C(C)(C)C)cc2)cc1OC | ? | 3% | 1% | 1.3µM* | -24% | 4%
Cc1cc(C)c(C#N)c(OCC(=O)c2ccc(Br)cc2)n1 | -11% | -1% | 1% | -1% | -3% | 6%
CCN(CC(=O)Nc1ccccc1OC)Cc1csc(CC(=O)Nc2ccc(C)cc2)n1 | . | -3% | . | . | 9.2µM* | .
Cc1ccc2nc(N3C(=O)CNC3=S)sc2c1 | . | 21µM* | 1.1µM* | 1.5µM* | ? | ?
O=C(Oc1ccccc1)N1CCC2(CC1)CCN(c1ccccn1)CC2 | -64% | . | . | . | . | .
Cc1cc(C)c2cc(CN(CCN3CCCC3)C(=O)Nc3ccc(F)cc3)c(=O)[nH]c2c1 | 22% | 3% | 17% | 0% | ? | 2%
O=C(NCc1ccccc1)c1cccc(COc2ccccc2Cl)c1 | 13µM* | ? | 1.8µM* | 15µM* | ? | 1.8µM*
CCc1ccc(C2CC(=O)c3c([nH]c(C(=O)OCCOc4ccccc4)c3C)C2)cc1 (stereo not drawn) | -10% | . | . | -3% | . | .
c1ccc(C2=Nc3ccccc3OC2)cc1 | 13% | 7% | ? | 3µM* | ? | 3.5µM*
O=C(Nc1cccc(Br)c1)c1ccc2nc(N3C(=O)CCC3=O)sc2c1 | -15% | -1% | 15% | 17µM* | 21% | 18%
Cc1ccc2c(c1)N(C(=O)N1CCC(C(=O)NCCC3=CCCCC3)CC1)CC(C)O2 (stereo not drawn) | . | . | . | -19% | . | .
O=[N+]([O-])c1ccccc1OCc1nc(-c2cccs2)no1 | 13µM* | ? | 2.5µM* | 6.7µM* | ? | 2.5µM*
O=C(Nc1ccc(F)c([N+](=O)[O-])c1)c1ccc2c(c1)C(=O)OC2=O | . | 0% | -2% | -1% | 13% | 10%
CC(=O)c1cc2c(cc1NC(=O)c1ccco1)OCCO2 | 15% | 0% | -6% | 0% | -5% | -5%
COC(=O)c1ccc2ncccc2c1 | 20% | 5% | 12% | ? | ? | 0%
O=C(Nc1ccc2nc(SCC(=O)N3CCCC3)sc2c1)c1cccc(F)c1 | . | . | . | 2% | . | .
Oc1c(N=NC(=S)Nc2ccccc2F)c2ccccc2n1Cc1ccc(F)cc1 | -28% | -15% | -9% | -3% | 5.2µM* | 0%
SMILES | SMN2 splice enh | ELG1 genotoxic | NPC1 prom act | FLuc counter | ELG1 repair inh | Rab9 prom act
O=c1oc(-c2cccnc2)nc2ccccc12 | -13% | 0% | -3% | 3% | 29% | 4%
CN(C)c1cccc(/C=C(\C#N)c2ccccc2)c1 | . | 4.1µM* | ? | 1.2µM* | ? | 0.5µM*
Nc1c(Cl)cc(Cl)cc1Cl | -6% | . | . | . | . | .
O=C1OCC(CO)(CO)N=C1NNc1ccccc1[N+](=O)[O-] | . | 9% | -6% | -20% | 7.3µM* | 1%
N#C/C(=C\c1ccccc1)c1ccccn1 | 21% | ? | ? | 19µM* | ? | ?
COc1cccc(CSc2nc3ccncc3[nH]2)c1 | . | -18% | 1.6µM* | 13µM* | ? | 2.8µM*
COc1ccc(/C=C2\CCc3ccccc3C2=O)cc1Cn1nc(C)cc1C | -29% | 19% | -10% | 13µM* | -24% | -2%
CCc1cccc(CC)c1NC(=O)C(CC)n1nc(C)n2c(cc3cc(C)ccc32)c1=O (stereo not drawn) | 7% | . | . | 1% | . | .
Cc1ccc(Cn2nnc3c(=O)n(CC(=O)N4CCN(c5ccccc5)CC4)cnc32)cc1 | -64% | -9% | 2% | 2% | 15µM* | -2%
CCCC(=O)c1cc2c(cc1NC(=O)c1cccs1)OCCO2 | -3% | 2% | -1% | -7% | -4% | 14%
Clc1ccc(CCNc2ncnc3nc[nH]c23)cc1 | -63% | -2% | 0% | -19% | ? | -7%
COc1ccc(Nc2nc(N3CCOCC3)nc(N3CCOCC3)n2)cc1 | . | -24% | -7% | -2% | ? | -8%
c1ccc(-c2nnc(-c3c[nH]c4ccccc34)nc2-c2ccccc2)cc1 | -30% | -4% | -4% | -1% | 23µM* | -5%
O=C(Nc1cc2c(cc1Br)OCCO2)c1cccs1 | 22µM* | 12µM* | 2.8µM* | 11µM* | ? | 2.5µM*
CCOc1ccc(NC(=O)Cn2cc(C(=O)c3ccc(OCC)cc3)c(=O)c3cc4c(cc32)OCCO4)cc1 | -5% | . | . | -9% | . | .
O=C(Nc1ccc2nc(SCC(=O)N3CCOCC3)sc2c1)c1ccccc1Cl | . | . | . | 21µM* | . | .
Cc1cccc(NC(=O)CCNS(=O)(=O)c2ccc3c(c2)CCCC(=O)N3)c1C | . | . | . | -3% | . | .
O=C(c1cc(-c2cccc(Cl)c2)on1)N1CCCCC1 | 10% | . | . | 21µM* | . | .
CC(C)(C)c1ccc(/C=C/C(=O)NC2=NCCS2)cc1 | ? | ? | 0.5µM* | 0.76µM* | ? | 0.4µM*
COc1ccc(NC(=O)c2cc(C)no2)cc1 | . | 18% | 22% | ? | ? | 12%[1.84 µM]
COc1ccc2c(c1)C(=O)[C@@H](OC(=O)NCc1ccco1)[C@H](c1ccc(OC)c(Br)c1)O2 | -6% | . | . | . | . | .
O=C(Cc1cccc2ccccc12)Nc1cccnc1 | -16% | 9% | -3% | 4% | -4% | -4%
